The results in this text go back to PubChem BioAssay (Tox21).

A short description of assay [1]: qHTS assay to identify small molecule agonists of the TGF-beta/Smad signaling pathway - cell viability counter screen (AID 1346829). Further: top concentration of the series differs between compounds; nearly all actives have a fitted effect of over 45% in size. In outline:
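Compound-treated SBE-bla HEK 293T cells (5 hr, 37 C) were assessed for viability with CellTiter-Glo in parallel with the reporter read.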
For orientation: qHTS replaces the single test concentration by a dilution series.

The nature of assay [2]: qHTS assay to identify small molecule agonists of the TGF-beta/Smad signaling pathway (AID 1346859; active means well fitted activation curve with a large enough effect in the signal ratio in the repeat runs, not every such curve was filed as active; the % refers to the signal ratio; further: series mostly up to about 77 µM). In outline:
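SBE-bla HEK293T cells plated overnight, then compound exposure for 5 h at 37 C. Beta-lactamase reporter read with LiveBLAzer B/G FRET substrate after 2 h at room temperature, fluorescence at 405 nm excitation, 460/530 nm emission.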

Assay [3] can be described thus: Human pregnane X receptor (PXR) small molecule agonists, qHTS cell viability counter screen (AID 1346977). Further: nearly all actives have a fitted effect of over 50% in size. In outline: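 PXR-Luc HepG2 cells (2,000/well, 5% charcoal-stripped FBS) preincubated 5 hr, then exposed to compounds 24 hr at 37 C. Viability read in the same wells by CellTiter-Fluor fluorescence, reagent added at 23 hr, 1 hr incubation.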
Assay [4] in a line: Caspase-3/7 induction in HepG2 cells by small molecules, qHTS assay (AID 1346978). Further: nearly all actives have a fitted effect of over 15% in size. The method, boiled down:
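Wild-type HepG2 cells, 2,000/well, settled 5 hr at 37 C and 5% CO2, then compound-treated for 17 hr; caspase-3/7 activity read by luminescent Caspase-Glo 3/7 after 30 min at room temperature.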

Assay [5] can be described thus: Caspase-3/7 induction in CHO-K1 cells by small molecules, qHTS cell viability counter screen (AID 1346979). Further: nearly all actives have a fitted effect of over 35% in size. In outline: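 Wild-type CHO-K1 cells (1,500/well) treated with compound after 5 h plating; after 16 h at 37C, viability read as CellTiter-Fluor fluorescence following 1 h reagent incubation, in the same wells as the caspase read.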
Assay [6] is described as follows: Caspase-3/7 induction in HepG2 cells by small molecules, qHTS cell viability counter screen (AID 1346981). Further: series mostly up to about 92 µM; nearly all actives have a fitted effect of over 30% in size. In outline: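 Treatment of HepG2 cells with DMSO-delivered compounds ran 16 hr at 37 C following a 5-hr pre-incubation of 2,000 cells/well. CellTiter-Fluor fluorescence, read after 1 hr, served as the viability measure in a qHTS format.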
For assay [7], the target named is Nuclear receptor subfamily 1 group I member 2 (Homo sapiens) (UniProt O75469). The assay can be described thus: Human pregnane X receptor (PXR) small molecule agonists, qHTS assay (AID 1346982). Further: nearly all actives have a fitted effect of over 35% in size. Further: potency means the concentration at half of the fitted maximal effect. In outline: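 Stable HepG2 line reporting PXR-mediated CYP3A4 expression via luciferase. Treatment: 24 hr with compounds in DMSO at 37 C. Detection: ONE-Glo luminescence.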

Assay [8] addresses Cytochrome P450 2C19 (Homo sapiens) (UniProt P33261). The assay can be described thus: Cytochrome P450 Family 2 Subfamily C Member 19 (CYP2C19) small molecule antagonists: luciferase reporter qHTS assay (AID 1671197). Further: series mostly up to about 120 µM; nearly all actives have a fitted effect of over 65% in size. The method, boiled down:
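P450-Glo CYP2C19 screening system; proluciferin substrate; DMSO compound stocks; 10 min RT preincubation; NADPH regeneration, 1 h at 37C; luciferin detection reagent, 20 min RT; luminescence as RLU.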
(A reporter such as luciferase makes a cellular process visible.)

Assay [9] concerns the target Cytochrome P450 2C9 (Homo sapiens) (UniProt P11712). The experiment in a line: Cytochrome P450 Family 2 Subfamily C Member 9 (CYP2C9) small molecule antagonists: luciferase reporter qHTS assay (AID 1671198). Further: nearly all actives have a fitted effect of over 50% in size. Further: potency means the concentration at half of the fitted maximal effect. On activity change, negative = inhibition: series mostly up to about 120 µM. In outline: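 P450-Glo proluciferin substrate with CYP2C9 enzyme; 10 min RT preincubation, then NADPH regeneration 1 h at 37C; luciferin detection reagent 20 min RT, luminescence in relative luminescence units.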

Assay [10] has as its target Cytochrome P450 1A2 (Homo sapiens) (UniProt P05177). The assay can be described thus: Cytochrome P450 Family 1 Subfamily A Member 2 (CYP1A2) small molecule antagonists: luciferase reporter qHTS assay (AID 1671199). Further: nearly all actives have a fitted effect of over 50% in size. Further: potency means the concentration at half of the fitted maximal effect. On activity change, negative = inhibition: series mostly up to about 120 µM. The method, boiled down:
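Read-out is luminescence from luciferin detection reagent (20 min) proportional to CYP1A2 activity; compounds in DMSO preincubated 10 min with enzyme and proluciferin substrate, then NADPH regeneration solution, 1 h, room temperature.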

Assay [11] addresses Voltage-gated inwardly rectifying potassium channel KCNH2 (Homo sapiens) (UniProt Q12809). The assay can be described thus: Human Ether-a-go-go-Related Gene (hERG) channel small molecule antagonists: fluorescence cell-based qHTS assay (AID 1671200).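 Further: hERG-expressing U2OS cells given a thallium stimulus after FluxOR II dye loading; series mostly up to about 77 µM; nearly all actives have a fitted effect of over 50% in size.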 In outline: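 hERG-U2OS cells plated overnight at 37 C, loaded with FluxOR II dye 1 h at RT in dark; after 10 min, thallium stimulus added. Fluorescence (480/540 nm) read kinetically for 2 min at 1 s intervals.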
(hERG is a cardiac potassium channel; its block is linked to QT prolongation.)

Assay [12] has as its target Cytochrome P450 3A4 (Homo sapiens) (UniProt P08684). The experiment in a line: Cytochrome P450 Family 3 Subfamily A Member 4 (CYP3A4) small molecule antagonists: luciferase reporter qHTS assay (AID 1671201). Further: nearly all actives have a fitted effect of over 50% in size. Further: potency means the concentration at half of the fitted maximal effect. On activity change, negative = inhibition: series mostly up to about 120 µM. The method, boiled down: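 P450-Glo CYP3A4 luminescent assay: compounds preincubated 10 min at room temperature with enzyme and proluciferin substrate, NADPH regeneration added, 1 h room-temperature reaction, stopped with luciferin detection reagent; luminescence read after 20 min. Ketoconazole positive control.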

Assay [13] deals with Cytochrome P450 2D6 (Homo sapiens) (UniProt P10635). The assay can be described thus: Cytochrome P450 Family 2 Subfamily D Member 6 (CYP2D6) small molecule antagonists: luciferase reporter qHTS assay (AID 1671196). Further: nearly all actives have a fitted effect of over 50% in size. Further: potency means the concentration at half of the fitted maximal effect. On activity change, negative = inhibition: series mostly up to about 120 µM. The method, boiled down:
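Chemicals tested for interference with CYP2D6 activity; proluciferin substrate, NADPH regeneration, 1 h at room temperature, luminescent detection.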

Assay [14] concerns the target Nuclear receptor subfamily 1 group I member 2 (Homo sapiens) (UniProt O75469). The assay can be described thus: CYP3A4 induction through human pregnane X receptor (PXR) by small molecules, qHTS assay (AID 1346984). Further: nearly all actives have a fitted effect of over 40% in size. The method, boiled down: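 After 24 h at 37C with compound, DPX-2 cells (HepG2, co-transfected PXR response element and CYP3A4 promoter-luciferase) got 3uM final P450-Glo Luciferin-IPA for 3 h; One-Glo luminescence followed.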

Assay [15] has the same target. The experiment in a line: Human pregnane X receptor (PXR) activation by small molecules, qHTS assay (AID 1346985). Further: nearly all actives have a fitted effect of over 40% in size. In outline: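 DPX-2 cells (HepG2 co-transfected with a PXR response element and a CYP3A4-promoter luciferase construct) were seeded at 2,000 per well, rested 5 hr at 37C, then exposed to DMSO-dissolved compounds for 24 hr. Activation was read as luciferase luminescence.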

A short description of assay [16]: Caspase-3/7 induction in CHO-K1 cells by small molecules, qHTS assay (AID 1346980). Further: nearly all actives have a fitted effect of over 15% in size. In outline:
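Wild-type CHO-K1 cells exposed to compounds for 17hr at 37 C, 5% CO2. Caspase-3/7 activity then measured by Caspase-Glo 3/7 luminescence after 30min at room temperature.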

The target of assay [17] is Nuclear receptor subfamily 1 group I member 2 (Rattus norvegicus) (UniProt Q9R1A7). The experiment in a line: Rat pregnane X receptor (rPXR) activation by small molecules, qHTS assay (AID 1346983). Further: nearly all actives have a fitted effect of over 20% in size. The conditions noted are these: rPXR luciferase reporter cells, One-Glo luminescence, 24 h; active compounds read high. The method, boiled down:
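Cell-based rPXR activation assay: rPXR cells, 2,000 per well, rested 5hr at 37 C, then exposed to compounds in DMSO for 24 hr at 37 C. Luciferase activity read by One-Glo luminescence after 30 min at room temperature.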

Values without a mark were called inactive. Inconclusive results are not listed. The source made the active and inactive calls. Unless noted, the call rests on the fitted dose curve; in most records, active means well fitted curve in the direction sought with a large enough effect in the repeat runs; inconclusive means weak or mixed curves; inactive means no such curve, though single readings can be large; an effect the other way counts as inactive or inconclusive.
On the % scale 0 is the no-effect control and ±100 the full control effect.

Voltage-gated inwardly rectifying potassium channel KCNH2 (Homo sapiens), sequence (Q12809 whole entry, looked up): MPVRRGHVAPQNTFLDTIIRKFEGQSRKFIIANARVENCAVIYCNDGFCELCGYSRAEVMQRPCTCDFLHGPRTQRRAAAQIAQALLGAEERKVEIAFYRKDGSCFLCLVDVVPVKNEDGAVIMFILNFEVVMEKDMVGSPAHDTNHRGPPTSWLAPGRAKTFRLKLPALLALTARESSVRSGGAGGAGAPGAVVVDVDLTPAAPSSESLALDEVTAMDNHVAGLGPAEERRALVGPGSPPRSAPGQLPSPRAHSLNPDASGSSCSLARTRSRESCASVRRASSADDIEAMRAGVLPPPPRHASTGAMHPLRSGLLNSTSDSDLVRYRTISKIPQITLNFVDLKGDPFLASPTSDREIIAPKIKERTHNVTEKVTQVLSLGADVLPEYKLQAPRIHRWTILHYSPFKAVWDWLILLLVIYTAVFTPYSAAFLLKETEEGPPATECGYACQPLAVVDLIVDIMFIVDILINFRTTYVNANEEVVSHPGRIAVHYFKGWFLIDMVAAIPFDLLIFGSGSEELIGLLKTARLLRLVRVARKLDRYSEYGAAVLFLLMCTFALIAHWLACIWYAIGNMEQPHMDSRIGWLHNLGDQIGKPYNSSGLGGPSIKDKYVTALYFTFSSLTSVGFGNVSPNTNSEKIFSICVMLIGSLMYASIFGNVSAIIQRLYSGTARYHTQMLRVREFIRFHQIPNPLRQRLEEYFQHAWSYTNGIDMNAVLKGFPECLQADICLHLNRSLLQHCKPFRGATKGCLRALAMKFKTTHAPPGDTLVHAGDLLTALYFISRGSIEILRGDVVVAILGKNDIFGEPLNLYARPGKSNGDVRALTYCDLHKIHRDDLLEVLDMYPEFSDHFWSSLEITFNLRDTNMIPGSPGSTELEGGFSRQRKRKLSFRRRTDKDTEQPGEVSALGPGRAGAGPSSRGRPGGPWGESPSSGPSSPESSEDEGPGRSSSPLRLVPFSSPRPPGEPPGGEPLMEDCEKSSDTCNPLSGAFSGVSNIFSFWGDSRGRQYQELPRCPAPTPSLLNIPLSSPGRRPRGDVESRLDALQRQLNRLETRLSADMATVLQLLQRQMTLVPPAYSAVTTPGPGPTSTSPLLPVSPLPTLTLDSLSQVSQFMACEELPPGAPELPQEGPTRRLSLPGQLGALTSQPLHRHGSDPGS
Cytochrome P450 2C9 (Homo sapiens), sequence (P11712 whole entry, looked up): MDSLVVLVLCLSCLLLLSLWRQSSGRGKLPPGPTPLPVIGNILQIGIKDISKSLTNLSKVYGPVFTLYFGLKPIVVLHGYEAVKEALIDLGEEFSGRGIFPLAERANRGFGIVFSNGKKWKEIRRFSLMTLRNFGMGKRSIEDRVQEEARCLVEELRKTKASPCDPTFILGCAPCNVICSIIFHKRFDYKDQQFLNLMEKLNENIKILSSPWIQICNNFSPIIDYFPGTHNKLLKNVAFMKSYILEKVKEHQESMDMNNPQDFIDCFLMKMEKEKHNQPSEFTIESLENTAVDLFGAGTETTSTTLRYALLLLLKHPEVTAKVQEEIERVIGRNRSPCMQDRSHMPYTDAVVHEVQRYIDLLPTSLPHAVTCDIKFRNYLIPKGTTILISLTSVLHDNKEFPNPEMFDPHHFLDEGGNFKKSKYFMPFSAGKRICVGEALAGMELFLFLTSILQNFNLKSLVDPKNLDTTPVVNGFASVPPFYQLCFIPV
Nuclear receptor subfamily 1 group I member 2 (Homo sapiens), sequence (O75469 whole entry, looked up): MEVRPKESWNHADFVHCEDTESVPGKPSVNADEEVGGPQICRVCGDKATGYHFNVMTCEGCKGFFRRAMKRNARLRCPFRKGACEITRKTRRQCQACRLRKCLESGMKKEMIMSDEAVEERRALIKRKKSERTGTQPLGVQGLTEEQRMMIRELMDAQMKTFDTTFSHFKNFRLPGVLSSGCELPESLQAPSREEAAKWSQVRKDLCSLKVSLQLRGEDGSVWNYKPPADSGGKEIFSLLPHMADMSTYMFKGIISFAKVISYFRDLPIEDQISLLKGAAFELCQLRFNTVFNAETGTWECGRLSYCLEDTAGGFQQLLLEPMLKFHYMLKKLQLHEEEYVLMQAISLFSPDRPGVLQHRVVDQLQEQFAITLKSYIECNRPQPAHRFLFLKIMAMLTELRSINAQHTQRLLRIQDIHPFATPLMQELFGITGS
Cytochrome P450 2C19 (Homo sapiens), sequence (P33261 whole entry, looked up): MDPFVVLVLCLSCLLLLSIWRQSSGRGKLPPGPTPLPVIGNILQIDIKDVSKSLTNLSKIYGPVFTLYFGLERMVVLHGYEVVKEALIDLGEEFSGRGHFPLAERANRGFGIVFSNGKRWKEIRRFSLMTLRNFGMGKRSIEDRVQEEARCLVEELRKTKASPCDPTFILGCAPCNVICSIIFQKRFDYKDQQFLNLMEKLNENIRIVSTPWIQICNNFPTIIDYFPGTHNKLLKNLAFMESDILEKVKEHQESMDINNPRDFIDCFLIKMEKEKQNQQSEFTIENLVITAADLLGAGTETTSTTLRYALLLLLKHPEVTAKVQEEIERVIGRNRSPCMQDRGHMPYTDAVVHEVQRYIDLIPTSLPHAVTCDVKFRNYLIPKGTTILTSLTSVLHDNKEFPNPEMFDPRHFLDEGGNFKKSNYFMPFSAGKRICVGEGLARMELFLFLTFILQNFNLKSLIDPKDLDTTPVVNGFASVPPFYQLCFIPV
Cytochrome P450 1A2 (Homo sapiens), sequence (P05177 whole entry, looked up): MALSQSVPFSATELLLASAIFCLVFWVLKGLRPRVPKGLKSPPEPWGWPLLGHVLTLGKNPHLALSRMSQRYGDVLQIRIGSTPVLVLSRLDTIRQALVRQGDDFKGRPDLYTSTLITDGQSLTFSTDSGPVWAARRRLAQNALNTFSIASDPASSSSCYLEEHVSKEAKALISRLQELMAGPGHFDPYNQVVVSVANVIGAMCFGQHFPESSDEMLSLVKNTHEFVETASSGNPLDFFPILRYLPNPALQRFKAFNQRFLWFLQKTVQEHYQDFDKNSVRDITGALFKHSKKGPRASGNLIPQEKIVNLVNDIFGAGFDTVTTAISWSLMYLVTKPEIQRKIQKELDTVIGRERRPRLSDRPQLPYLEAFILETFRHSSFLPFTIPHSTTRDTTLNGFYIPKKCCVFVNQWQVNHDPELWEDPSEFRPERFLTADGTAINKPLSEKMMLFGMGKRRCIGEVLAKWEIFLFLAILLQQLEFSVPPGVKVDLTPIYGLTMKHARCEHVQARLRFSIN
Cytochrome P450 2D6 (Homo sapiens), sequence (P10635 whole entry, looked up): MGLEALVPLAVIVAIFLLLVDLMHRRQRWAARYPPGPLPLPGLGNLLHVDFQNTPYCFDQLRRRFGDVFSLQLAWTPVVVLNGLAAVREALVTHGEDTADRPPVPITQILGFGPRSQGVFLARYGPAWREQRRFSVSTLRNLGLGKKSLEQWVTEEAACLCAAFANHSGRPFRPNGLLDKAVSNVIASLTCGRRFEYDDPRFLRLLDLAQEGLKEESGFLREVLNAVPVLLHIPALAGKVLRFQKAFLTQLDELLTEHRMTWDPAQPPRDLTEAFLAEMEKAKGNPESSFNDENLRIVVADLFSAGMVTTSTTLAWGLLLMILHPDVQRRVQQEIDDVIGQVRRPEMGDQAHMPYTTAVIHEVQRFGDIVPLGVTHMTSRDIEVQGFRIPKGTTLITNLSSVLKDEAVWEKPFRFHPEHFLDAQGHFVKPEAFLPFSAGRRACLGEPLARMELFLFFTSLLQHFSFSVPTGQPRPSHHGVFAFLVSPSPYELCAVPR
Cytochrome P450 3A4 (Homo sapiens), sequence (P08684 whole entry, looked up): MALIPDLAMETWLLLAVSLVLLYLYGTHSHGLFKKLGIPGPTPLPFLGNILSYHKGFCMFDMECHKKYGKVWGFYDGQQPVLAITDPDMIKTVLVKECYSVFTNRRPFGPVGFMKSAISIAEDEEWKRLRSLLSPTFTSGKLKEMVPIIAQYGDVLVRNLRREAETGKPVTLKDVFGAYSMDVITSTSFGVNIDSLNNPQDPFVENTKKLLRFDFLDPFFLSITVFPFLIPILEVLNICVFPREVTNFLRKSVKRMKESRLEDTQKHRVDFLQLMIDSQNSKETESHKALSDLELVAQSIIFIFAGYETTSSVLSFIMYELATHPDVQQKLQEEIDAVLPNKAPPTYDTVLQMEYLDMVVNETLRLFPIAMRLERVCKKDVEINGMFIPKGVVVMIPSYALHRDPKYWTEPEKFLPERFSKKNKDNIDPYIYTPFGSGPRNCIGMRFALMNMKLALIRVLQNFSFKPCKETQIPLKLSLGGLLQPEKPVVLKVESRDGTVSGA
Nuclear receptor subfamily 1 group I member 2 (Rattus norvegicus), sequence (Q9R1A7 whole entry, looked up): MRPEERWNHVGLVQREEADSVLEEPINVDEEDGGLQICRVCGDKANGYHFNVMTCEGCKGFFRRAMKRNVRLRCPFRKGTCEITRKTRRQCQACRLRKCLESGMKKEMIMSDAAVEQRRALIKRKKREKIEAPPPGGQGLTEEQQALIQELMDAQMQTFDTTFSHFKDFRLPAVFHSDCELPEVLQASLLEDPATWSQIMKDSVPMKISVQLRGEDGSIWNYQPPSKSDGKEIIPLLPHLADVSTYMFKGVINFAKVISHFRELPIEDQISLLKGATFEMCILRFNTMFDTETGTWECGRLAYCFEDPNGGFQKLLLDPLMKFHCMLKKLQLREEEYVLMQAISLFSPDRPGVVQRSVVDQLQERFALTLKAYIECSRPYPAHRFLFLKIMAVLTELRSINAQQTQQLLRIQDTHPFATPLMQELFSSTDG

Take `O=Cc1ccccc1Cl`: the compound was classed as inactive in assay [1], in [2], in [3], in assay [4] and in assay [6]. Also, the Potency entry in [5], in assay [7], in assay [8], in assay [9], in [10] and in assay [11] was “inactive” in each case. For the same compound, in assay [12], the Potency result is “inactive”.

Turning to `CC(=O)O[Si](C)(OC(C)=O)OC(C)=O`, the outcome in [1], in assay [2], in [3], in assay [4] and in assay [6] was inactive. Further, the Potency entry in [7], in assay [13], in assay [8], in assay [9], in assay [10] and in [11] was “inactive” each time. The Potency in [12] is 5.15 µM (active).

On to `CCC(=O)c1c(O)cc(O)cc1O`, for which the compound was called inactive in assay [1], in [2], in [3], in [4] and in assay [6]. The Potency result in assay [5], in assay [7], in [14] and in assay [15] was “inactive” in each case. The Potency in assay [13] is 27.5 µM (active); in assay [9] it was 13.8 µM (active); in [10], 12.9 µM (active).

Consider `CCn1cc(C(=O)O)c(=O)c2cnc(N3CCCC3)nc21`, for which the activity change, negative = cytotoxicity is 3.95% [at 6.97 µM] in assay [1], -1.63% [at 8.39 µM] in assay [3] and -1.49% [at 8.39 µM] in [6]. The activation in assay [2] was -0.108% [at 6.97 µM]. Further, the caspase activation in assay [4] was 1.75% [at 8.39 µM]. In addition, the caspase-3/7 activation in assay [16] was 1.6% [at 8.39 µM]. Moreover, in assay [17], the max activation was -0.363%. In addition, the activity change, negative = inhibition was -11.6% [at 10.5 µM] in assay [8] and -5.15% [at 6.97 µM] in assay [11].

Consider `COC(=O)CCCCC(=O)O`, for which the outcome in [1], in assay [2], in [4], in assay [16] and in assay [6] was inactive. The Potency result in assay [5], in [7], in [13], in assay [8], in [9] and in assay [10] was “inactive” in each case. The Potency entry in assay [11] and in assay [12] was “inactive” throughout.

For `c1ccc2cnccc2c1`, the outcome in assay [1], in assay [2], in [3], in assay [4], in assay [16] and in assay [6] was inactive. Further, the Potency in assay [13] was 35.6 µM (active). Also, the Potency entry in [8], in [9] and in [11] was “inactive” each time.

`Cc1ccc(N)cc1S(=O)(=O)O`: the outcome in assay [1], in assay [2], in assay [4], in assay [16] and in assay [6] was inactive. The Potency result in [5], in [11] and in assay [12] was “inactive” in each case. For the same compound, the Potency in assay [7] is 61.1 µM (active); in [9], 63.3 µM (active); in assay [10], 39.9 µM (active).

As to `CCCCCc1cccc(=O)o1`, the compound was called inactive in assay [1], in [2], in assay [4], in assay [16] and in assay [6]. Also, the Potency entry in assay [7], in assay [13] and in assay [12] was “inactive” in each case. Besides, the Potency in [10] was 35.6 µM (active).

On to `C=CCCCC`, for which the compound was classed as inactive in assay [1], in [2], in [3], in assay [4], in assay [16] and in assay [6]. Also, the Potency result in assay [7], in assay [13], in [8], in assay [9], in assay [10] and in assay [11] was “inactive” throughout. For the same compound, in [12], the Potency entry was “inactive”.
